This note sets out measurements from PubChem BioAssay AID743354 (Broad Institute, 2014).

Entries with a potency or affinity are not part of this list. A number with no mark means an inactive call.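 The calls were made as follows: active = cytotoxic signal drop with a fitted half-maximal concentration at most twice the top valid tested dose; inconclusive = flat fit with moderate signal loss, or poor fit quality; inactive = opposite effect, flat response, or potency beyond limit.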

The assay in a line: viability loss in HEK293 cells – cell-based, luminescence, dry powder, set 12, cytotoxicity control, dose response (AID 743354). To be noted: HEK293T viability, CellTiter-Glo ATP luminescence, 72 h; series mostly up to 26 µM; activity change, negative = cytotoxic: at the top concentration.
On to `CCCCCCCC(=O)N1CC[C@@H]2[C@@H](CO)N(C)c3ccc(-c4cccc(F)c4)cc3[C@@H]21`, for which the “activity change, negative = cytotoxic” value was 3.9%.

In the case of `CC(C)NC(=O)N1CC[C@@H]2[C@@H](CO)N(C)c3ccc(-c4cccc(F)c4)cc3[C@@H]21`, the “activity change, negative = cytotoxic” value is -2.92%.

As for `COCC(=O)N1CC[C@@H]2[C@@H](CO)N(C)c3ccc(-c4cccc(F)c4)cc3[C@@H]21`, the “activity change, negative = cytotoxic” value was -6.94%.

Regarding `CN1c2ccc(-c3cccc(F)c3)cc2[C@@H]2[C@@H](CCN2C(=O)c2ccc3c(c2)OCO3)[C@@H]1CO`, the “activity change, negative = cytotoxic” value is -1.34%.

As to `CC(=O)c1ccc(N2CCN(C(=O)c3ccc4c(c3)OCO4)[C@H](C)C2)cc1`, the “activity change, negative = cytotoxic” value was -0.499%.

Take `COc1ccccc1NC(=O)N1CC[C@@H]2[C@@H](CO)N(C)c3ccc(-c4cccc(F)c4)cc3[C@@H]21`: the “activity change, negative = cytotoxic” value was -4.14% [at 23.5 µM].

For the molecule `CNS(=O)(=O)c1ccc(N2CCN(C(=O)c3ccc4c(c3)OCO4)CC2)cc1`, the “activity change, negative = cytotoxic” value was 1.42%.

With `CCC(=O)N1CC[C@@H]2[C@@H](CO)N(C)c3ccc(-c4ccc(F)cc4)cc3[C@@H]21`, the “activity change, negative = cytotoxic” value was 2.33% [at 23.5 µM].

With `COc1ccc(NC(=O)N2CC[C@@H]3[C@@H](CO)N(C)c4ccc(-c5ccc(F)cc5)cc4[C@@H]32)cc1`, the “activity change, negative = cytotoxic” value was -1.74%.

As to `COc1cccc(NC(=O)N2CC[C@@H]3[C@@H](CO)N(C)c4ccc(-c5cccc(F)c5)cc4[C@@H]32)c1`, the “activity change, negative = cytotoxic” value was -1.77%.

As for `CC(=O)c1ccc(N2CCN(C(=O)c3ccccc3Cl)CC2)cc1`, the “activity change, negative = cytotoxic” value is -1%.

On to `CC(C)NC(=O)N1CC[C@@H]2[C@@H](CO)N(C)c3ccc(-c4ccc(F)cc4)cc3[C@@H]21`, for which the “activity change, negative = cytotoxic” value was -6.15%.

Regarding `CN1c2ccc(-c3cccc(F)c3)cc2[C@H]2[C@H](CCN2C(=O)Nc2ccccc2F)[C@H]1CO`, the “activity change, negative = cytotoxic” value was -2.02% [at 23.5 µM].

Regarding `COc1ccc(NC(=O)N2CC[C@@H]3[C@@H](CO)N(C)c4ccc(-c5cccc(F)c5)cc4[C@@H]32)cc1`, the “activity change, negative = cytotoxic” value is 1.8%.

Regarding `CN(C)C(=O)c1ccc(N2CCN(C(=O)c3ccc4c(c3)OCO4)CC2)cc1`, the “activity change, negative = cytotoxic” value was -0.522%.

For `CC(=O)c1ccc(N2CC3(CN(C(=O)c4ccc5c(c4)OCO5)C3)C2)cc1`, the “activity change, negative = cytotoxic” value was 3.16%.

In the case of `COC(=O)c1ccc(N2CCN(C(=O)c3ccc4c(c3)OCO4)CC2)cc1`, the “activity change, negative = cytotoxic” value is 1.03%.

For `CC(=O)c1ccc(NCCNC(=O)c2ccc3c(c2)OCO3)cc1`, the “activity change, negative = cytotoxic” value was -0.945%.

Regarding `CN1c2ccc(-c3ccc(F)cc3)cc2[C@H]2[C@H](CCN2C(=O)Nc2cc(F)ccc2F)[C@H]1CO`, the “activity change, negative = cytotoxic” value was -9.18% [at 23.5 µM].

In the case of `CN1c2ccc(-c3cccc(F)c3)cc2[C@H]2[C@H](CCN2C(=O)CCCCCCC(=O)O)[C@H]1CO`, the “activity change, negative = cytotoxic” value is -2.42%.

For `CN1c2ccc(-c3ccc(F)cc3)cc2[C@H]2[C@H](CCN2C(=O)Cc2ccccn2)[C@H]1CO`, the “activity change, negative = cytotoxic” value was -0.802%.

Consider `CCCNC(=O)N1CC[C@@H]2[C@@H](CO)N(C)c3ccc(-c4ccc(F)cc4)cc3[C@@H]21`, for which the “activity change, negative = cytotoxic” value was -1.65%.

As to `CN1c2ccc(-c3cccc(F)c3)cc2[C@H]2[C@H](CCN2C(=O)Cc2ccccc2)[C@H]1CO`, the “activity change, negative = cytotoxic” value was -7.06% [at 23.5 µM].

On to `CN1c2ccc(-c3ccc(F)cc3)cc2[C@H]2[C@H](CCN2C(=O)Nc2ccc(F)cc2)[C@H]1CO`, for which the “activity change, negative = cytotoxic” value was -6.51%.

As for `CN1c2ccc(-c3cccc(F)c3)cc2[C@@H]2[C@@H](CCN2C(=O)c2ccc3c(c2)OCO3)[C@H]1CO`, the “activity change, negative = cytotoxic” value was 1.77%.

Regarding `CN1c2ccc(-c3cccc(F)c3)cc2[C@H]2[C@H](CCN2C(=O)Cc2cccnc2)[C@H]1CO`, the “activity change, negative = cytotoxic” value was -0.157%.

Regarding `CNC(=O)c1ccc(N2CCN(C(=O)c3ccc4c(c3)OCO4)CC2)cc1`, the “activity change, negative = cytotoxic” value is -0.972%.

Take `CN1c2ccc(-c3cccc(F)c3)cc2[C@H]2[C@H](CCN2C(=O)c2ccc3c(c2)OCO3)[C@@H]1CO`: the “activity change, negative = cytotoxic” value was 3.57%.

Turning to `CN1c2ccc(-c3ccc(F)cc3)cc2[C@H]2[C@H](CCN2C(=O)Cc2cccnc2)[C@H]1CO`, the “activity change, negative = cytotoxic” value was 2.81% [at 23.5 µM].

Turning to `COc1ccccc1C(=O)N1CCN(c2ccc(C(C)=O)cc2)CC1`, the “activity change, negative = cytotoxic” value is -1.08%.

For `CC(=O)c1ccc(N2CCN(C(=O)c3ccc4c(c3)OCO4)CC2)cc1`, the “activity change, negative = cytotoxic” value is -6.96%.

Take `COc1ccccc1NC(=O)N1CC[C@@H]2[C@@H](CO)N(C)c3ccc(-c4ccc(F)cc4)cc3[C@@H]21`: the “activity change, negative = cytotoxic” value was -4.86%.
